The list is not random: actives were taken first. Their share in the collection is about 3.5%.
FBW7 activator: human FBW7 E3 ligase activation, primary screen; AID 1259310; normalized activity (activation), % at 26.1 µM; Q969H0; hit rate 0.13% among 650,000; AlphaScreen FBW7–phospho-cyclin E peptide binding, activator screen; in the data active = normalized activity above about 1.9%;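 note: purified mutant Fbw7 with reduced substrate affinity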
MITF primary: human MITF inhibition, primary screen | O75030 | AlphaScreen MITF homodimerization, bead proximity signal | inhibition, % at 2.6 µM | hit rate 0.91% among 650,000 | AID 1259374; in the data active = inhibition above about 50%
Target sequence (O75030 whole entry, looked up): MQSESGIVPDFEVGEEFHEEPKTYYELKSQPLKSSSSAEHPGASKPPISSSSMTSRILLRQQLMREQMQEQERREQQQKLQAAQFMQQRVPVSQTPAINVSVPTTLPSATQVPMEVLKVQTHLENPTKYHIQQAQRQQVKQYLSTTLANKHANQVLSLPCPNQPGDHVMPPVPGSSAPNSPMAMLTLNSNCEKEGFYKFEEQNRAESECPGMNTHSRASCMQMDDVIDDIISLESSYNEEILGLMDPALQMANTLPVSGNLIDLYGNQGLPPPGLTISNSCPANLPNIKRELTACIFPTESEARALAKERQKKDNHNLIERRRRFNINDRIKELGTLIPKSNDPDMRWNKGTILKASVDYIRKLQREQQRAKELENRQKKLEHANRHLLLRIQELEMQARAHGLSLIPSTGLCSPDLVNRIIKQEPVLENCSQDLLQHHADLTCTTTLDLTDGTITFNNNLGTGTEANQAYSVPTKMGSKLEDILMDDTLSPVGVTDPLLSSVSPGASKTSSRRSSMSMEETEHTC
TEAD-YAP block: TEAD-YAP interaction inhibition. AID 1259422. HEK-TIYL cells, TEAD-Gal4/YAP UAS-luciferase luminescence. inhibition, % at 9.12 µM. hit rate 1.4% among 640,000; in the data active = inhibition above about 32%
GPR151 ag: activators of human GPR151; Q8TDV0; PathHunter beta-arrestin GPR151 cells, luminescence; activation, % at 11.2 µM; hit rate 1% among 650,000; AID 1508602; in the data active = activation above about 4.9%
Hits are given with their value; . = inactive.

SMILES | FBW7 activator | MITF primary | TEAD-YAP block | GPR151 ag
COc1ccc(S(=O)(=O)N(CC(=O)O)Cc2ccccc2)cc1C | . | . | . | .
Clc1ccc(Nc2nc3nonc3nc2Nc2ccc(Br)cc2)cc1Cl | . | . | . | .
COc1ccccc1CN1C(=O)C(C)Oc2cc(Cl)ccc21 (configuration not stated) | . | . | . | .
Cc1cc(NC(=O)Cn2c3c(c4ccccc42)CCC3)no1 | . | . | 57 | .
CCOC(=O)c1c(C)oc2c1c(/C=N/N1CCN(C)CC1)c(O)c1ccccc12 | . | . | . | .
CCOC(=O)C1CCCn2c1nc1cc(-c3ccc(OC)cc3)sc1c2=O (configuration not stated) | . | . | 51.6 | .
O=C(CN1CCN(C(=O)c2c(F)cccc2Cl)CC1)c1ccco1 | . | . | . | .
CCC(C)(C)NC(=O)CCS(=O)(=O)c1cc2c(cc1Cl)NC(=O)CO2 | . | . | . | .
CCN1CCN(C2CCN(Cc3cc(OC)c(OC)c(OC)c3)CC2)CC1 | . | . | . | .
COCCN1C(=S)NC2c3ccccc3OC13CCCC23 (configuration not stated) | . | . | 36 | .
CC(C)C(=O)Nc1ccc(NC(=O)c2ccco2)nc1 | . | . | 73.9 | .
Cc1ccc(CN2CCN(Cc3ccc4nonc4c3)CC2CCO)cc1 (configuration not stated) | . | . | . | .
O=c1oc2cc(O)ccc2cc1-c1ccc(Cl)cc1 | . | . | 42.1 | .
COc1ccc(N2CCN(C3CCCN(Cc4ccncc4)C3)CC2)cc1 (configuration not stated) | . | . | . | .
CC(C)(C)c1ccc2oc(-c3ccc(N)cc3)nc2c1 | . | . | 69 | .
CCCc1nc2c(=O)n(C)c(=O)nc-2n(C)n1 | . | . | 98.7 | .
Cc1ccc(OCC(=O)Nc2ccccn2)cc1 | . | . | 83 | .
Cc1ccccc1NC(=O)c1c(Cl)nc(Cl)c(Cl)c1Cl | . | . | 64 | .
COc1cccc2c1OCC(NC1CCC(O)CC1)C2 (configuration not stated) | . | . | . | .
N#Cc1c(NC(=O)CSc2ncn[nH]2)sc2c1CCCCC2 | . | . | 68.1 | .
O=C(CS(=O)CC(=O)Nc1ccc2c(c1)OCCO2)Nc1ccc(F)cc1 (configuration not stated) | . | . | . | .
CC1(C)CC(=O)C2=C(C1)OC1=C(C(=O)CC(C)(C)C1)C2c1cccc(OCc2c(F)cccc2Cl)c1 | . | . | . | .
O=S(=O)(c1ccc2c(c1)N=Cc1c(F)cccc1O2)N1CCOCC1 | . | . | 44.6 | .
O=C(CN1CCC(n2cnc3cccnc32)CC1)Nc1ccc(OCc2ccccc2)cc1 | . | . | . | .
Cc1nc2cc(-c3ccccc3)nn2c(C)c1CCC(=O)O | . | . | 51 | .
SMILES | FBW7 activator | MITF primary | TEAD-YAP block | GPR151 ag
CC1=Nc2cc(C(=O)NCCCOC(C)C)ccc2Sc2ccccc21 | . | . | 38 | .
COc1cc(C)c(CN2CCC3(CCC(CNC(=O)c4ccccc4)O3)CC2)cc1C (configuration not stated) | . | . | . | .
Cc1cc(C(=O)CCl)c(C)n1-c1ccccc1F | . | . | . | .
Nc1cc(N=Cc2c(O)[nH]c(=S)[nH]c2=O)ccc1O | . | 92 | . | .
COc1ccc(C)cc1NC(=O)Cc1c(C(=O)O)[nH]c2ccccc12 | . | . | . | .
CCOC(=O)c1nn(-c2cccc(Cl)c2)cc1C(=O)c1ccco1 | . | . | . | .
Cc1ccc(C(=O)Nc2ccc(S(=O)(=O)NCc3ccccc3)cc2)cc1 | . | . | 32.1 | .
C=CCNCC(=O)Nc1ccc(S(N)(=O)=O)cc1 | . | . | . | .
N#CCCn1cc(/C=N/O)c(-c2ccccc2)n1 | . | . | . | .
O=C(N/N=C/c1ccc(O)c(O)c1O)c1ccccn1 | . | 108 | . | .
CCCNc1nc(N2CCCC(C(=O)N(CC)CC)C2)nc2c1ncn2-c1ccsc1 (configuration not stated) | . | . | 37 | .
COc1cc(C=O)ccc1OCc1nnnn1-c1ccccc1 | 2.0 | . | . | .
COc1ccccc1C(=O)Nc1nnc(-c2ccc(F)cc2)o1 | . | . | . | .
CCOCCc1nnc(NC(=O)c2ccc([N+](=O)[O-])cc2Cl)s1 | . | . | . | .
Oc1ccc(CCNc2cc(Nc3cnccn3)ncn2)cc1 | . | . | 46 | .
O=C(O)c1cccc(-c2ccc(/C=C/[N+](=O)[O-])o2)c1 | . | . | . | .
CC(=O)c1cn(CC(=O)NCCOc2ccc(Cl)cc2)c2ccccc12 | . | . | 40 | .
CCn1c(CNS(=O)(=O)c2ccc(C)cc2)nnc1SCc1ccccn1 | . | . | . | .
COc1cccc(C(=O)Nc2c3c(nn2-c2ccc(C)cc2)CS(=O)(=O)C3)c1 | . | . | . | .
Cc1cc(C(=O)CSc2nnc(N)s2)c(C)n1Cc1cccs1 | . | . | 58.4 | .
CC1=CC2=NC(=O)/C(=C\c3ccc(OCCOc4cccc(C)c4)cc3)C(=N)N2O1 | 2.2 | . | . | .
O=C(NC(=S)NNC(=O)c1cc2ccccc2cc1O)c1ccco1 | . | . | 35 | .
O=C(O)CCNc1cc(N2CCC3(CC2)OCCO3)c2noc3c2c1C(=O)c1ccccc1-3 | . | 63 | . | .
CCOC(=O)C1CCN(c2nc3ccc(CC)cc3s2)CC1 | . | . | 55 | .
CCOC(=O)c1ccc(Nc2cc(C)nc3c(C)cc(C)cc23)cc1 | . | . | 47 | .
SMILES | FBW7 activator | MITF primary | TEAD-YAP block | GPR151 ag
CC(C)(C)C(=O)N1CCCC(c2nc3c(nnn3Cc3ccccc3)c(=O)[nH]2)C1 (configuration not stated) | . | . | . | .
O=C(CSc1nc(NCc2ccc(Cl)cc2)c2ccccc2n1)Nc1ccccc1Cl | . | . | . | .
Cc1ccc(N2C(=O)c3cccc4c(N)ccc(c34)C2=O)c2cccnc12 | . | . | 63 | .
CCCC(=O)Nc1ccc(Cl)c(C(F)(F)F)c1 | . | . | . | .
COc1ccc2sc(N(Cc3cccnc3)C(=O)c3cccc(C)c3)nc2c1 | . | . | 40 | .
COc1ccccc1CNC(=O)CS(=O)Cc1nc(-c2ccccc2C)oc1C (configuration not stated) | 2.6 | . | . | .
COc1ccc(CCNc2cc(-c3cccc(N)c3)nc(N)n2)cc1 | . | . | 35 | .
O=C(Nc1nc(-c2ccccc2)cs1)c1cc([N+](=O)[O-])ccc1Cl | . | . | 33 | .
O=C(O)c1ccc(-c2cnc3ccc(NCc4cccc(Cl)c4)nn23)cc1 | . | . | . | .
COc1cc(C(=O)NC2CCCCCCC2)cc(OC)c1OC | . | . | . | .
CCN(CC)C(=O)Cn1c(C)c(C#N)c2ccccc21 | 1.9 | . | . | .
CC(C)NS(=O)(=O)c1cccc([N+](=O)[O-])c1 | . | . | . | .

High-throughput results deposited in PubChem BioAssay by The Scripps Research Institute Molecular Screening Center.
